ADAM17 inh = inhibitors of human ADAM17; P78536; recombinant ADAM17, EDANS/DABCYL FRET peptide cleavage; inhibition, % at 6.95 µM; actives 0.83% (n = 370,000); AID 720648;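 active = inhibition above the mean of compounds lying between control limits plus 3 SD, set per campaign, cut at about 8.5% in these data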;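 also: 0% = DMSO-only wells as the low control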
NPR2 activator = GC-B (human) receptor activation; P20594; HEK293-GC-B cells, CNP EC30, cGMP TR-FRET; 0% at EC30 CNP, 100% saturating CNP; activation, % at 10 µM; actives 0.11% (n = 370,000); AID 1920062;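 active = activation at 10 µM reaching about 35% in either raw or pattern-adjusted values, limit read from the data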
ADAM10 inh = ADAM10 inhibition, QFRET primary screen. O14672. recombinant ADAM10, EDANS/DABCYL FRET peptide cleavage, 3 h. inhibition, % at 7 µM. actives 0.62% (n = 370,000). AID 720582;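 active = inhibition above a per-campaign cutoff equal to the mean of compounds falling between control-based bounds plus 3 SD, cut at about 20% in these data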;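 also: 0% = DMSO wells while the 100% control is not disclosed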
Target sequence (O14672 214-748 limits assumed): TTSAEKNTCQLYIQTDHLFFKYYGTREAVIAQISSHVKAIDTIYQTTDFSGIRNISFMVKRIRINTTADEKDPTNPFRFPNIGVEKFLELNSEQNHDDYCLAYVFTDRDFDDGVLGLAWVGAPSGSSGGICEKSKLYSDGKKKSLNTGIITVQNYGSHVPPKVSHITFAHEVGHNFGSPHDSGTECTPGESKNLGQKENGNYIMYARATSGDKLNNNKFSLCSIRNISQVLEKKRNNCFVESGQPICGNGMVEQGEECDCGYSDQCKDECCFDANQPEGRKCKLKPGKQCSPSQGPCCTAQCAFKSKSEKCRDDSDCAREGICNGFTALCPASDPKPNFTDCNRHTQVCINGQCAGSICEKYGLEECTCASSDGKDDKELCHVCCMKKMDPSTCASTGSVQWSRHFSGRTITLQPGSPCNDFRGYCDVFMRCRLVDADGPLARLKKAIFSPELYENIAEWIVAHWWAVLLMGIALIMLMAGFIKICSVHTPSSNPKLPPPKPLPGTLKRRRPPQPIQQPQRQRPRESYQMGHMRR
proKLK7 act = activates the human kallikrein-7 zymogen; P49862; purified proKLK7, EDANS-DABCYL substrate fluorescence; 100% is mature enzyme control, 0% vehicle; activation, % at 7 µM; actives 0.9% (n = 370,000);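 active = activation above the mean of all tested compounds plus 3 SD, computed per campaign excluding outliers beyond control limits, cut at about 13% in these data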
NPR1 activator = GC-A (human) enzyme activation. AID 1671463. P16066. activation, % at 10 µM. HEK293 GC-A cells, cGMP TR-FRET, EC30 ANP; 0% at EC30 ANP, 100% saturating ANP. actives 0.14% (n = 370,000); in the data active = activation above about 40%
The depositor's hits bear a star; i = inactive; . = no result shown. Sampled rows, rich in hits. Any-hit rate of the full collection: about 2.2%.

SMILES	ADAM17 inh	NPR2 activator	ADAM10 inh	proKLK7 act	NPR1 activator
Cc1cc(S(=O)(=O)ON2C(=O)c3ccccc3C2=O)ccc1F	-39.6	34.7	-120.9	-0.1	40.3*
COC(=O)[C@]12C[C@H](CC(=O)NCCCCc3ccccc3)C(=O)N(Cc3ccc(Cl)cc3Cl)C1=C[C@H](C(C)(C)C)O[C@@H]2C	0.7	-2.6	-1.8	-0.3	-1.2
C=CCN(CC#Cc1ccc(C(F)(F)F)cc1)Cc1ccc(OC)cc1OC	-4.5	3.4	-12.4	0.2	2.8
CCOc1cc(N2CCOCC2)c(OCC)cc1NC(=O)COC(=O)c1ccc([N+](=O)[O-])o1	-2.4	36.7*	-5.4	0.4	36.7
CC(=O)N1CCc2c1cccc2S(=O)(=O)NC(CC(C)C)C(=O)Nc1ccccc1C (configuration not stated)	-3.0	-5.1	4.4	-0.4	2.2
Cc1ccc(N2C(=O)C3C(C2=O)N2C(c4cccs4)C4C(=O)N(c5ccc(C)cc5)C(=O)C4N2C3c2cccs2)cc1 (configuration not stated)	13.0*	2.9	12.1	-1.6	-2.6
CCc1ccc(CNCC(=O)N2CCC3(CC2)OCCO3)s1	3.8	-10.7	-0.6	0.4	0.7
COc1ccc(C(=O)NCc2ccc(C)cc2)cc1S(=O)(=O)N1CCCc2ccccc21	18.1*	-0.6	14.2	0.9	1.2
O=C1c2ccccc2C(Nc2ccc3c(c2)OCO3)N1Cc1ccco1 (configuration not stated)	-3.0	-1.8	-1.5	0.8	40.7*
CCc1ccc2[nH]c3nc(C)cc(C)c3c(=O)c2c1	-109.9	36.5*	-387.5	4.7	40.7*
CCOc1cc(C2C(C#N)=C(N)OC3=C2C(=O)CC(C)(C)C3)cc([N+](=O)[O-])c1O (configuration not stated)	0.9	-7.7	2.7	0.4	-3.5
C(=C\c1ccccc1)/CN1CCN(C(c2ccccc2)c2nnnn2Cc2ccccc2)CC1 (configuration not stated)	7.9	-1.9	16.2	0.0	1.0
Cc1oc2c(CN(C)C)c(O)ccc2c(=O)c1-c1cscn1	-251.8	1.2	i	20.0*	4.2
Cc1ccc(/C=N/n2c(-c3ccccc3)n[nH]c2=S)cc1	-2.4	-10.3	3.0	-0.2	-0.8
O=C(COC(=O)c1cc([N+](=O)[O-])ccc1NCCO)Nc1cccnc1Cl	-2.5	57.1*	-5.6	0.4	55.9*
COc1ccccc1N1C(=O)S/C(=C\c2ccc(C)s2)C1=O	0.2	2.2	3.2	-0.8	-0.1
CC[C@]1(c2ccccc2)C(=O)N(C(=O)OC)N1C(=O)OC	10.4*	6.2	9.3	0.6	-2.1
CC(=O)Nc1ccc(NC(=O)COc2ccc(-c3ccc(C#N)cc3)cc2)cc1	-4.7	-6.2	-6.6	-0.9	2.7
c1nc(NCC2CCCCO2)c2cc(-c3ccc4c(c3)OCO4)ccc2n1 (configuration not stated)	-38.6	0.5	-106.7	.	4.2
O=C(Nc1nccs1)c1ccccc1Br	-3.0	0.3	-0.1	0.3	3.2
C[C@H]1[C@@H](OC(=O)Nc2cccc(C(F)(F)F)c2)CC[C@@]23CCCN2C(=O)CCC[C@@H]13	-0.5	-6.8	-9.1	.	-5.6
COC(=O)[C@H]1C[C@@]2(C)c3ccccc3N(C(=O)OC(C)(C)C)[C@H]2N1C(=O)OC(C)(C)C	0.8	-18.0	6.2	-0.3	-13.2
Nc1nc2c(nc(Br)n2[C@@H]2O[C@@H]3COP(=O)(O)O[C@H]3[C@H]2O)c(=O)[nH]1	-3.0	114.0*	2.8	-0.2	116.2*
CC(C)(C)C(=O)Cn1ncc(Br)c(Br)c1=O	-4.4	1.5	-2.6	-0.3	61.9*
Cc1ccc(Cn2c(=N)c(C(=O)NCC3CCCO3)cc3c(=O)n4cccc(C)c4nc32)cc1 (configuration not stated)	i	37.1*	i	2.0	40.0*
SMILES	ADAM17 inh	NPR2 activator	ADAM10 inh	proKLK7 act	NPR1 activator
COC(=O)[C@]12CCCCC=C1N(Cc1ccc(OC)cc1)C(=O)[C@@H]2CC(=O)NCC12CC3CC(CC(C3)C1)C2	5.4	4.7	13.2	0.3	0.2
COc1cccc(N2CCN(C(=O)c3ccc(CS(=O)Cc4ccccc4Cl)o3)CC2)c1 (configuration not stated)	-0.4	-2.2	-5.2	-0.2	0.7
O=C1c2ccccc2C(Nc2ccc3c(c2)OCO3)N1Cc1ccc2c(c1)OCO2 (configuration not stated)	1.0	-5.5	1.0	0.3	59.1*
Nc1ccc2c(c1)Cc1cc(Cl)c(Cl)cc1-2	0.5	-9.6	-10.9	-0.2	7.1
Cc1ccc(Cn2c(=N)c(C(=O)NCc3ccco3)cc3c(=O)n4ccccc4nc32)cc1	-221.6	11.9	i	-5.5	53.2*
CCOC(=O)COc1ccc(/C=C/[N+](=O)[O-])c(OCC(=O)OCC)c1	9.1*	0.2	9.3	0.1	8.8
CCCOc1ccc(N2C(=O)CC(N(Cc3ccccc3)N=O)C2=O)cc1 (configuration not stated)	2.0	2.3	-7.0	0.0	3.2
CS(=O)(=O)NN1C(=O)c2ccccc2NC1c1cc2ccccc2nc1Cl (configuration not stated)	-8.4	-2.8	-14.4	0.3	-5.5
COC(=O)[C@H](CC(C)C)N1Cc2nnn(Cc3ccccc3)c2-c2ccccc2S1(=O)=O	5.0	0.0	7.9	-0.5	-3.1
Nc1sc(Cc2ccccc2)cc1C(=O)c1c(-c2ccccc2)[nH]c2ccccc12	-9.2	-1.2	-221.5	-3.0	60.4*
Cc1ccc(S[C@@H](CCN2CC[C@H](NC(=O)OCc3ccccc3)CCC2=O)c2ccccc2)cc1	3.0	4.7	11.6	0.6	1.4
CCOC(=O)c1cnc2ccc(Br)cc2c1NCCO	0.1	-5.2	6.9	-0.2	11.0
CCN(c1ccccc1)S(=O)(=O)c1ccc(Cl)c(NC(=O)CSc2n[nH]c(N)n2)c1	1.0	2.8	4.5	-0.5	1.3
COc1cc(C)c(C2NC(=O)c3ccccc3N2)cc1C (configuration not stated)	-94.3	6.9	-358.4	4.5	4.7
CC(C)CNc1cccc2c1S(=O)(=O)N(Cc1cn(Cc3ccc(C(F)(F)F)cc3)nn1)Cc1ccccc1O2	-4.6	8.9	-25.2	-11.2	3.0
c1ccc2c(c1)N=C(N1CCN(Cc3ccc4c(c3)OCO4)CC1)c1ccccc1S2	-0.4	-11.5	-3.1	-0.2	-17.5
CCN(CC)S(=O)(=O)c1ccc(NC(=O)Nc2cccc(C(F)(F)F)c2)cc1	13.6*	2.5	39.1*	0.2	-10.2
CCOC(=O)c1cnc2c(c(C)nn2-c2ccc(C)cc2)c1Cl	-7.2	-11.4	-7.5	-0.6	60.2*
CC1=NN(c2nc(N)nc(/C(C#N)=C/c3ccc([N+](=O)[O-])o3)n2)C(C)(C)C1	1.5	40.9*	0.5	-0.2	46.1*

Screening data from PubChem.
